Compound activity as filed in PubChem.
VP16 counter: counter-screen for ROR gamma inhibitors: Gal4-VP16 reporter; Drosophila S2 Gal4-VP16 UAS-luciferase, luminescence, 20 h; Potency, µM (top dose mostly 53.6 µM), for the others: top-dose activity, negative = inhibition, hits mostly inhibitors; actives 3.5% (n = 310,000); AID 2546;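 also: Gal4-VP16 expression switched on by copper sulfate through the metallothionein promoter; nearly all actives have a fitted effect of over 50% in size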
RORgamma inh: ROR gamma (mouse) transcription inhibition; P51450; Drosophila S2 Gal4-RORgamma UAS-luciferase reporter, 20 h; Potency, µM (series often up to 53.6 µM), without a hit: at the top dose activity change, negative = inhibition, hits mostly inhibitors; actives 5.4% (n = 310,000); AID 2551; also: nearly all actives have a fitted effect of over 60% in size
Target sequence (P51450 whole entry, looked up, the tested form may be a part): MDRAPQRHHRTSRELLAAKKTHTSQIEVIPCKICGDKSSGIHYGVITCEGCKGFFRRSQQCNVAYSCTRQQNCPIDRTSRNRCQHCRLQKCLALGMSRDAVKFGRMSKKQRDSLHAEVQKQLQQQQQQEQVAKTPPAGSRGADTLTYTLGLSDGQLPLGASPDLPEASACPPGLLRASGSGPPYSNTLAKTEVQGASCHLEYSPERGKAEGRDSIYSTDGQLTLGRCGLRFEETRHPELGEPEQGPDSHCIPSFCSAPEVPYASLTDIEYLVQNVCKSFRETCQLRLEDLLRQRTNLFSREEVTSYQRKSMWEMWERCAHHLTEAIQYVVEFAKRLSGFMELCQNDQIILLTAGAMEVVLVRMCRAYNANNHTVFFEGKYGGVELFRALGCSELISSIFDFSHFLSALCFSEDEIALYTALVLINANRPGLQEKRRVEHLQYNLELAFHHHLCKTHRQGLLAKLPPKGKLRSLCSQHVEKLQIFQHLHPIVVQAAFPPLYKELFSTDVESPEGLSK
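ROR gamma transcriptional activity was tracked as Gal4-UAS luciferase output in stably transfected Drosophila Schneider cells, with compound added 1 hr before 700 uM copper sulfate induction and a 20 hr ambient-temperature incubation.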
DT40 TDP1 no CPT: qHTS for Inhibitors of human tyrosyl-DNA phosphodiesterase 1 (TDP1): qHTS in cells in absence of CPT | DT40 Tdp1-/- hTDP1 cells, no CPT, ATP luminescence, 48 h | actives 15% (n = 420,000) | Potency, µM (series often up to 46.2 µM), for inactives: top-dose activity change, negative = growth inhibition, usual class: inhibitors | AID 686978, 2013; also: nearly all actives have a fitted effect of over 55% in size
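DT40 Tdp1-/-;hTDP1 cells, no CPT (DMSO vehicle only), 400 cells/well; compounds pin-transferred; ≥48 hr, 37 °C; CellTiter-Glo 30 min RT dark, luminescence read.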
ELG1 repair inh: inhibitors of ELG1-dependent DNA repair in HEK293T cells | actives 2.3% (n = 330,000) | Potency, µM (highest dose often 46.1 µM), for the others: at the top dose activity change, negative = inhibition, usual class: inhibitors | AID 504467 | HEK293T ELG1-luciferase reporter, luminescence, 16 h; DNA damage induced by 5-fluorouridine; also: nearly all actives have a fitted effect of over 55% in size
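Step one: seed 2,000 cells per well. Step two: pin-transfer compound or DMSO alongside 5-fluorouridine. Step three: incubate 16 hr, 37 °C, 5% CO2. Step four: add ONE-Glo, wait 30 min, read luminescence.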
TDP1 cell CPT: growth inhibition of DT40 Tdp1-/-;hTDP1 cells with camptothecin (screen for TDP1 inhibitors); Potency, µM (highest dose often 46.2 µM), for the others: top-dose activity change, negative = growth inhibition, actives largely listed as inhibitors; actives 12% (n = 420,000); chicken DT40 Tdp1-/-;hTDP1 cells + 20 nM CPT, ATP luminescence, 48 h; AID 686979; also: nearly all actives have a fitted effect of over 55% in size
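Chicken DT40 Tdp1-/- cells stably complemented with human TDP1 were seeded at 400 cells/well in medium containing 20 nM camptothecin, exposed to pin-transferred compounds, and grown at 37 °C for at least 48 hr. Viability was read as ATP luminescence.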
12-LOX inh: blocks human arachidonate 12S-lipoxygenase. P18054. purified 12hLO, xylenol orange hydroperoxide absorbance. Potency, µM (highest dose often 108 µM), for inactives: top-dose activity change, negative = inhibition, hits mostly inhibitors. actives 1.1% (n = 580,000). AID 1671190
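Purified human 12hLO (150 nM final) in 25 mM Hepes, 0.01% Triton X-100, pH 7.0 was preincubated 15 min at room temperature with compound. Then 40 uM arachidonic acid was added, 30 min. Hydroperoxide was read by Fe-XO absorbance ratio 573/405 nm.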
Numbers without * were called inactive; [ ] = another dose, or the depositor's remark. Shown are actives, neighbours in structure and some others; about 15% of the full set was active somewhere. Calls follow the shape of the dose curve; as a rule, active = well fitted curve in the direction sought with a large enough effect; inconclusive = small, poorly fitted or top-dose-only effect, or another doubt; inactive = no such curve, though single readings can be large; an effect the other way counts as inactive or inconclusive. % is scaled to controls: 0 for no effect and ±100 for the full control effect; potency is read from the fitted curve at half-maximal effect.

What do the screens show for `CCN(Cc1ccccc1)S(=O)(=O)c1ccc(F)c(C(=O)Nc2cc(C)ccc2OC)c1`?
DT40 TDP1 no CPT: inconclusive; TDP1 cell CPT: 26µM*; 12-LOX inh: -17%

How did O=C(Nc1ccc2oc(-c3ccccc3)nc2c1)c1ccc(Cl)cc1 do in these assays?
12-LOX inh: 4%

Results for Cc1nc(N/N=C/c2ccccn2)sc1C ?
VP16 counter: 0.5µM*; RORgamma inh: 0.11µM*; DT40 TDP1 no CPT: 1.3µM*; ELG1 repair inh: inconclusive; TDP1 cell CPT: 1.3µM*; 12-LOX inh: -5%

What do the screens show for `CC1CCCCC12NC(=O)N(CC(=O)Nc1ccc(Cl)c(S(=O)(=O)N3CCOCC3)c1)C2=O` (configuration not stated)?
DT40 TDP1 no CPT: 18µM*; ELG1 repair inh: -24%; TDP1 cell CPT: inconclusive; 12-LOX inh: 6%

What do the screens show for `O=C1CCSc2ccc(C(=O)NOC3CCCCO3)cc2N1` (configuration not stated)?
12-LOX inh: -27%

Results for Cc1ccc(CN2CCCn3nc(C(=O)NCCN(C)C)cc3C2=O)cc1 ?
DT40 TDP1 no CPT: 0%; TDP1 cell CPT: -3%; 12-LOX inh: -23%

Results for O=C(NC(O)C(=O)c1ccccc1)c1ccccc1 (configuration not stated) ?
12-LOX inh: -28%

What do the screens show for `COc1ccc(C(O)c2nc(-c3ccc(F)cc3OC)cs2)cc1` (configuration not stated)?
DT40 TDP1 no CPT: inconclusive; TDP1 cell CPT: 26µM*; 12-LOX inh: 7%

What do the screens show for `Cc1c(Cl)c(C(=O)Nc2sc3c(c2C#N)CCC3)nn1C`?
12-LOX inh: -27%

What do the screens show for `CC1CCCN(S(=O)(=O)c2ccc(NC(=O)CNC3CCCC3)cc2)C1` (configuration not stated)?
VP16 counter: 7%; RORgamma inh: 12%; DT40 TDP1 no CPT: inconclusive; ELG1 repair inh: -5%; TDP1 cell CPT: inconclusive; 12-LOX inh: -22%

How did Cc1cc(C)c(C(=O)COC(=O)c2cc(=O)[nH]c3ccccc23)cc1C do in these assays?
12-LOX inh: -5%

How did Fc1cccc(-c2nn[nH]n2)c1 do in these assays?
VP16 counter: 1%; RORgamma inh: 3%; DT40 TDP1 no CPT: 1%; ELG1 repair inh: -5%; TDP1 cell CPT: -3%; 12-LOX inh: 25µM*

What do the screens show for `CCNc1c(NC(=O)c2ccccc2OC)c(=O)oc2ccccc12`?
12-LOX inh: -3%

Results for OC(c1ccccc1)(c1nc(-c2cc3ccccc3o2)cs1)C(F)(F)F (configuration not stated) ?
DT40 TDP1 no CPT: 16µM*; TDP1 cell CPT: 21µM*; 12-LOX inh: inconclusive

Results for C=C(C)CN(CC)C(=O)CCc1cccs1 ?
12-LOX inh: 1%

What do the screens show for `Nc1c(Cl)cc(C2=NCCn3c2c2ccc([N+](=O)[O-])cc2[n+]3[O-])cc1Cl`?
DT40 TDP1 no CPT: 5.8µM*; ELG1 repair inh: -13%; TDP1 cell CPT: 1.8µM*; 12-LOX inh: inconclusive

Results for O=C(CC1CCCCC1)NCC(=O)N1CCCCCCNC(=O)CC1c1ccccc1 (configuration not stated) ?
12-LOX inh: 14%
